# Measured values taken from the supplement of paper PMC10849652.
# Targets with a hit are over-represented here; the source holds about 7,900 in all. About 0.6% of all pairs of compound and target were hits. Unmarked numbers belong to inactive results.
# Tests used:
# Assay in all cases: log2 fold change, soluble protein after heating vs DMSO (PISA); higher = thermal stabilisation; K562 cells, 10 uM, 30 min; active = over 0.2 and 3.5 SD of the protein, either way, in both replicates (recomputed)
# bafetinib = compound: Cc1ccc(NC(=O)c2ccc(CN3CC[C@H](N(C)C)C3)c(C(F)(F)F)c2)cc1Nc1nccc(-c2cncnc2)n1 [bafetinib]
# How it was run: (§1)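 K562 cells at 2×10^6 cells/mL were exposed to 10 μM compound for 30 min, then aliquots were heated for 3 min across 48°C-58°C, pooled, and extracted in PBS containing 0.5% NP-40 at 4°C. The supernatant after 21,000xg for 90 min was taken as soluble protein and measured by TMTpro 16plex LC-MS/MS with channel sums equalised. Thermal stability is reported relative to control samples, with values from duplicates. Fold changes are given on a log2 scale.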
# [1] = compound: Cc1cccc(CC(=O)N2CCc3c2ccc(-c2cn(C)c4ncnc(N)c24)c3F)n1
# How it was run: as §1
# nilotinib = compound: Cc1cn(-c2cc(NC(=O)c3ccc(C)c(Nc4nccc(-c5cccnc5)n4)c3)cc(C(F)(F)F)c2)cn1 [nilotinib]
# How it was run: as §1
# [2] = compound: Cc1nc(Nc2n[nH]c3c2CN(C(=O)N[C@H](CN(C)C)c2ccccc2)C3(C)C)c2sccc2n1
# How it was run: as §1
# dasatinib = compound: Cc1nc(Nc2ncc(C(=O)Nc3c(C)cccc3Cl)s2)cc(N2CCN(CCO)CC2)n1 [dasatinib]
# How it was run: as §1
# [3] = compound: Cc1ncc(-c2ccnc(Nc3ccc(S(C)(=O)=O)cc3)n2)n1C(C)C
# How it was run: as §1
# [4] = compound: Cn1cc(-c2ccc3c(c2)CCN3C(=O)Cc2cccc(C(F)(F)F)c2)c2c(N)ncnc21
# How it was run: as §1
# [5] = compound: Cn1cc(-c2ccc3nnc(C(F)(F)c4ccc5ncccc5c4)n3n2)cn1
# How it was run: as §1
# tipifarnib = compound: Cn1cncc1[C@@](N)(c1ccc(Cl)cc1)c1ccc2c(c1)c(-c1cccc(Cl)c1)cc(=O)n2C [tipifarnib]
# How it was run: as §1
# mubritinib = compound: FC(F)(F)c1ccc(/C=C/c2nc(COc3ccc(CCCCn4ccnn4)cc3)co2)cc1 [mubritinib]
# How it was run: as §1
# [6] = compound: NC(=O)Nc1cc(-c2cccc(F)c2)sc1C(=O)N[C@H]1CCCNC1
# How it was run: as §1
# [7] = compound: NC(=O)c1cnc(N[C@@H]2CCCC[C@@H]2N)nc1Nc1cccc(-n2nccn2)c1
# How it was run: as §1
# [8] = compound: NC1(c2ccc(-c3nc4ccn5c(=O)[nH]nc5c4cc3-c3ccccc3)cc2)CCC1
# How it was run: as §1
# [9] = compound: NCC(=O)Nc1ccc(-n2nc(C(F)(F)F)cc2-c2ccc3c(ccc4ccccc43)c2)cc1
# How it was run: as §1
# entinostat = compound: Nc1ccccc1NC(=O)c1ccc(CNC(=O)OCc2cccnc2)cc1 [entinostat]
# How it was run: as §1
# vorinostat = compound: O=C(CCCCCCC(=O)Nc1ccccc1)NO [vorinostat]
# How it was run: as §1
# citarinostat = compound: O=C(CCCCCCNC(=O)c1cnc(N(c2ccccc2)c2ccccc2Cl)nc1)NO [citarinostat]
# How it was run: as §1
# silmitasertib = compound: O=C(O)c1ccc2c(c1)nc(Nc1cccc(Cl)c1)c1ccncc12 [silmitasertib]
# How it was run: as §1
# [10] = compound: O=C1NC(=O)C(c2cnc3ccccn23)=C1c1cn2c3c(cc(F)cc13)CN(C(=O)N1CCCCC1)CC2
# How it was run: as §1
# [11] = compound: c1cc(OCCN2CCCCC2)cc(-c2n[nH]c3ccc(-c4nnc[nH]4)cc23)c1
# How it was run: as §1
# Chain of UniProt Q8N573 (Q8N573 whole entry, looked up): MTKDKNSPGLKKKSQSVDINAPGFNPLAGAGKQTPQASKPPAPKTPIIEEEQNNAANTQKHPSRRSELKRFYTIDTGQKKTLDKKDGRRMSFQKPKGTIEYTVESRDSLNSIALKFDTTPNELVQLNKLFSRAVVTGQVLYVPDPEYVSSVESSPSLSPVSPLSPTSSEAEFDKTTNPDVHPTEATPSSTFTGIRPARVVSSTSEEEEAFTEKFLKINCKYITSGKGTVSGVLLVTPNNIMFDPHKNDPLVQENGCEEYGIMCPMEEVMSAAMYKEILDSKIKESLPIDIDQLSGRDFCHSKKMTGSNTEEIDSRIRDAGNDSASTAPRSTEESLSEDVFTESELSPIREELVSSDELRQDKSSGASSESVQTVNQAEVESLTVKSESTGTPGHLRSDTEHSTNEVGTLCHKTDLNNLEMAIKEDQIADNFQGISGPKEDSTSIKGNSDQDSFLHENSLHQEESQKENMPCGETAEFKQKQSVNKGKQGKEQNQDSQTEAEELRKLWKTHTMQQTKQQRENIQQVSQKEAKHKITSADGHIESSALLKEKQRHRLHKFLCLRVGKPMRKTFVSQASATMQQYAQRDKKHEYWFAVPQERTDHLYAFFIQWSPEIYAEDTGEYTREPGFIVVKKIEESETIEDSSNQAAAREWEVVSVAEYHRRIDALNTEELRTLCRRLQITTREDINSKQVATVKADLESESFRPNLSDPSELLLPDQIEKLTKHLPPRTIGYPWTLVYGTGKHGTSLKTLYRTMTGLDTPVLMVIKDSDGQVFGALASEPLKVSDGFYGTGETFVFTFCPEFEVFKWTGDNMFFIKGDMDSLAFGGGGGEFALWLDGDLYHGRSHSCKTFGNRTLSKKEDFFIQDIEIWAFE
# Chain of UniProt P20585 (P20585 whole entry, looked up): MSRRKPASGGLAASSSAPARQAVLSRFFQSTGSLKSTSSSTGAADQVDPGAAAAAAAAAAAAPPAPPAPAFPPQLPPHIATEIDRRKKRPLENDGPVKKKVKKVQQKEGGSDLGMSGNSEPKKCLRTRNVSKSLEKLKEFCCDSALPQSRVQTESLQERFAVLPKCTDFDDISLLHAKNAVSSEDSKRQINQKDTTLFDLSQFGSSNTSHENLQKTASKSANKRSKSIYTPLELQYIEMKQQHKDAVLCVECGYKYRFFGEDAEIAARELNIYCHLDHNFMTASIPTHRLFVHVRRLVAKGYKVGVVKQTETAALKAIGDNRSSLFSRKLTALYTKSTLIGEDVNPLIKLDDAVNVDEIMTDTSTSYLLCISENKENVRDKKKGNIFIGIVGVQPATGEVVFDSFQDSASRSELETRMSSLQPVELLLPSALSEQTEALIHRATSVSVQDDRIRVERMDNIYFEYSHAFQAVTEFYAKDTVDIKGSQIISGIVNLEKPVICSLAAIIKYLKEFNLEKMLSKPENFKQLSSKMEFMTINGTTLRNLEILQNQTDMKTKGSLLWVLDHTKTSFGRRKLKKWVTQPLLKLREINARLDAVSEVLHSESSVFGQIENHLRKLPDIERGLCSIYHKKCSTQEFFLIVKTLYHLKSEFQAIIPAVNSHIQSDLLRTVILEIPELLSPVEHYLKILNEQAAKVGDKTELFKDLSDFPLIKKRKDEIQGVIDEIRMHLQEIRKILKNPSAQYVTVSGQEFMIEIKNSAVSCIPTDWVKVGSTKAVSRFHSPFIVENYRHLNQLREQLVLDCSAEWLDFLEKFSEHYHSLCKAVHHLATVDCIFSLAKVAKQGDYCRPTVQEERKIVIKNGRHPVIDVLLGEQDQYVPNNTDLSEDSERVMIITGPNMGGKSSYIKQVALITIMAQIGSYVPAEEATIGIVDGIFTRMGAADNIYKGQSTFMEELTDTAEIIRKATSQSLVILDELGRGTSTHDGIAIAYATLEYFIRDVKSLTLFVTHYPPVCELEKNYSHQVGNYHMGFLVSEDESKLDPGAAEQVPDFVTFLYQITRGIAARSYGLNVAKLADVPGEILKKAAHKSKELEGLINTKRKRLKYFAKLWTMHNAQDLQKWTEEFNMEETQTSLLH
# Chain of UniProt Q9UMY1 (Q9UMY1 whole entry, looked up): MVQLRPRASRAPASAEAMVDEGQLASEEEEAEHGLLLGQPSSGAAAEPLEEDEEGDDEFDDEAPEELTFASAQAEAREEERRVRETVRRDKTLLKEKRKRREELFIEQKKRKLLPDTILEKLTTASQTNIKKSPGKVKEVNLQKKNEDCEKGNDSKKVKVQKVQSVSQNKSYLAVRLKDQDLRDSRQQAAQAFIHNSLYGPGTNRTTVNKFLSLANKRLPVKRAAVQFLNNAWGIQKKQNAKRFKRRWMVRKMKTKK
# Chain of UniProt P56556 (P56556 whole entry, looked up): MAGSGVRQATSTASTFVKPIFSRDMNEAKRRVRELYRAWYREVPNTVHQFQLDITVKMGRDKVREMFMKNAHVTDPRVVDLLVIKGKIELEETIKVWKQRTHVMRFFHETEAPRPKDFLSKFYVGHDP
# Chain of UniProt P35580 (P35580 whole entry, looked up): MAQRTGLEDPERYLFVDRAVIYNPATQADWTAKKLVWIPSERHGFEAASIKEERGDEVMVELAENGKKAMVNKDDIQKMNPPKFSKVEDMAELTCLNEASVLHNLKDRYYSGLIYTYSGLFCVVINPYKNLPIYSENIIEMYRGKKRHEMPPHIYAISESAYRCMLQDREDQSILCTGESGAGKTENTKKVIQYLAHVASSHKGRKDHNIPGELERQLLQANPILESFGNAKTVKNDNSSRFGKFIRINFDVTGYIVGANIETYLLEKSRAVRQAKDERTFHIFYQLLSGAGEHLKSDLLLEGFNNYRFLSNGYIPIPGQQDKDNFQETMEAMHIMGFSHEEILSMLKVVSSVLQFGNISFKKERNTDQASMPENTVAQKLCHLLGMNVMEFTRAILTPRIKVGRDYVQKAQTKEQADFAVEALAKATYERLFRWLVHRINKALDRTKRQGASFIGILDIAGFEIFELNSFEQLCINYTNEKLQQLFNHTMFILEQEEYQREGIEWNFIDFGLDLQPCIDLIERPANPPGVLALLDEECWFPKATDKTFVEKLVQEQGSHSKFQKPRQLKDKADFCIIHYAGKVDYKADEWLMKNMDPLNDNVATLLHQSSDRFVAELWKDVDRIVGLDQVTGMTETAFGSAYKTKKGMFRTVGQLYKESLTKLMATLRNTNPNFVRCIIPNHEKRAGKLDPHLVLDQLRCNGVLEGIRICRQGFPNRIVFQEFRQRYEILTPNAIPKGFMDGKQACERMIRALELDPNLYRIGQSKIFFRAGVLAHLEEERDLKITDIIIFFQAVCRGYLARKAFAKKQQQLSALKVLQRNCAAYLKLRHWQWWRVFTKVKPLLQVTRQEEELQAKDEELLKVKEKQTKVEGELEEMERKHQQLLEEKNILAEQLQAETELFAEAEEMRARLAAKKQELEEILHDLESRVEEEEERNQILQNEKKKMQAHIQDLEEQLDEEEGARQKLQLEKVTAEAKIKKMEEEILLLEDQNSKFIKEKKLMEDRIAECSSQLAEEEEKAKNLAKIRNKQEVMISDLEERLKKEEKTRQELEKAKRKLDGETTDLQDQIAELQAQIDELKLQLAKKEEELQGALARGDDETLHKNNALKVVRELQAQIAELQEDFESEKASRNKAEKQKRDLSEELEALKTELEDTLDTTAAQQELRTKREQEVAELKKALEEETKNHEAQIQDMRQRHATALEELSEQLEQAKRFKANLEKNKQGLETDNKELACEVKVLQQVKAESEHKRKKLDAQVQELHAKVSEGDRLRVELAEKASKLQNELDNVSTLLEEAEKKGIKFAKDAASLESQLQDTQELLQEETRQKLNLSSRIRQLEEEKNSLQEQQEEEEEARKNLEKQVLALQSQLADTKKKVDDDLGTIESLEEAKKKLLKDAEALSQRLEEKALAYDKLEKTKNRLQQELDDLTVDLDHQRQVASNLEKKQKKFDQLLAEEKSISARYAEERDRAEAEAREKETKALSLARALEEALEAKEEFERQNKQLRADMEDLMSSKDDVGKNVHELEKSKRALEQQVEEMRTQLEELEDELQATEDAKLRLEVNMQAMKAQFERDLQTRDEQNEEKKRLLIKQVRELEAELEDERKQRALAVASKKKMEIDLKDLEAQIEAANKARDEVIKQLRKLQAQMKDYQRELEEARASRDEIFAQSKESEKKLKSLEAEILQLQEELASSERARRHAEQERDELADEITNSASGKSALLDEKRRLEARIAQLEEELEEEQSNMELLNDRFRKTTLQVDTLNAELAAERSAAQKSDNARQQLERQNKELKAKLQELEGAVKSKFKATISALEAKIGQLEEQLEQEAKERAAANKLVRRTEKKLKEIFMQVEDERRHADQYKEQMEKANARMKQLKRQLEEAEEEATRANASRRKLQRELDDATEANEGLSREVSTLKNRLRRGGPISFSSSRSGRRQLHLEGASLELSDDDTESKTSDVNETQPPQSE
# Chain of UniProt Q16795 (Q16795 whole entry, looked up): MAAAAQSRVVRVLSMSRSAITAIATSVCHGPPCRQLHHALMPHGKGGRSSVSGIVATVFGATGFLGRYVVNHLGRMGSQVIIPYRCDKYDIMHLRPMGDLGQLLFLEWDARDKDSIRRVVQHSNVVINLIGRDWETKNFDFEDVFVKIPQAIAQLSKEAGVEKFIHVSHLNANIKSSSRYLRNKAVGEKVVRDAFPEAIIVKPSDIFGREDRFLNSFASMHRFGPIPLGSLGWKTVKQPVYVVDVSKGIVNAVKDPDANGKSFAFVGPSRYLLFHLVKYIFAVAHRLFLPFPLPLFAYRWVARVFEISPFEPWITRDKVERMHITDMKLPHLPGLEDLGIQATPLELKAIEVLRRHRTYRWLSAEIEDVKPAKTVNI
# Chain of UniProt P68402 (P68402 whole entry, looked up): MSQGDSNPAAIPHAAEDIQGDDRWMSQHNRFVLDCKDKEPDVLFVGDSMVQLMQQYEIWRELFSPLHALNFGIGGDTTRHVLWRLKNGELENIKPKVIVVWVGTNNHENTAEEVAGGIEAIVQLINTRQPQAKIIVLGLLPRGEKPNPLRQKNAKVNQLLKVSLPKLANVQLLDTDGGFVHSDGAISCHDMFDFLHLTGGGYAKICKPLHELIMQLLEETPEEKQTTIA
Target,log2 fold change (bafetinib),log2 fold change [1],log2 fold change (nilotinib),log2 fold change [2],log2 fold change (dasatinib),log2 fold change [3],log2 fold change [4],log2 fold change [5],log2 fold change (tipifarnib),log2 fold change (mubritinib),log2 fold change [6],log2 fold change [7],log2 fold change [8],log2 fold change [9],log2 fold change (entinostat),log2 fold change (vorinostat),log2 fold change (citarinostat),log2 fold change (silmitasertib),log2 fold change [10],log2 fold change [11]
NOL7 (UniProt Q9UMY1),0.284,-0.107,-0.016,0.146,0.183,-0.073,-0.257,-0.148,0.154,-0.156,0.107,0.131,0.316,0.177,-0.079,-0.042,-0.101,0.166,0.121,-0.218
MSH3 (UniProt P20585),-0.012,0.051,-0.046,-0.014,-0.038,0.052,-0.032,0.009,-0.029,0.167,-0.175,-0.001,-0.126,-0.007,-0.032,-0.017,0.031,0.034,-0.069,-0.019
NDUFA9 (UniProt Q16795),-0.019,0.033,-0.056,0.005,-0.127,0.012,0.002,-0.007,-0.033,0.223 (active),-0.025,-0.089,-0.112,-0.091,0.039,0.065,0.037,-0.016,-0.104,0.017
NUDT1 (UniProt P36639),0.129,0.052,-0.087,0.271,-0.127,0.301,0.194,0.06,-0.069,0.137,0.159,0.145,1.01 (active),-0.129,-0.026,0.033,-0.073,-0.091,0.791,0.572
OXR1 (UniProt Q8N573),-0.098,-0.063,0.079,-0.004,-0.034,-0.023,0.081,0.013,-0.038,0.05,0.03,0,-0.157,-0.008,0.023,-0.029,0.062,-0.009,-0.044,-0.001
NDUFA6 (UniProt P56556),0.128,0.301,-0.151,0.021,-0.088,0.027,0.089,0.081,-0.173,0.184,-0.023,0.028,-0.113,-0.083,0.056,0.118,0.036,-0.016,-0.131,-0.011
PAFAH1B2 (UniProt P68402),-0.025,0.035,0.067,-0.121,-0.011,-0.075,0.024,0.003,0.188,0.092,0.015,0.049,-0.037,-0.025,0.045,-0.088,0.021,0.106,-0.048,-0.097
MYH10 isoform 3 (UniProt P35580),-0.046,0.033,-0.049,-0.001,-0.057,0.004,0.056,0.011,-0.083,0.059,0.014,-0.026,-0.102,-0.035,0.019,0.004,0.041,-0.008,-0.036,0.013
